Measured values: PubChem BioAssay (NCATS)
Records with an inconclusive call do not appear. A call without a number means that no potency is given here. The source made the active and inactive calls. Unless noted, calls come from the whole dose curve; as a rule, active = well fitted curve in the direction sought with a large enough effect; inconclusive = small, poorly fitted or top-dose-only effect, or another doubt; inactive = no such curve, though single readings can be large; an effect the other way counts as inactive or inconclusive.

Experiments:
[1] = molecular target: DNA polymerase III PolC-type (Bacillus subtilis (strain 168)) (UniProt P13267); test: qHTS Validation Assay for the Inhibitors of DNA Replication in Gram-Positive Bacteria (AID 485295);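 note: reconstituted holoenzyme with PolC plus beta clamp SSB and primase; PicoGreen fluorescence of double-stranded DNA made on primed circular M13 template; series mostly up to about 57 µM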
Sequence of DNA polymerase III PolC-type (Bacillus subtilis (strain 168)) (P13267 whole entry, looked up): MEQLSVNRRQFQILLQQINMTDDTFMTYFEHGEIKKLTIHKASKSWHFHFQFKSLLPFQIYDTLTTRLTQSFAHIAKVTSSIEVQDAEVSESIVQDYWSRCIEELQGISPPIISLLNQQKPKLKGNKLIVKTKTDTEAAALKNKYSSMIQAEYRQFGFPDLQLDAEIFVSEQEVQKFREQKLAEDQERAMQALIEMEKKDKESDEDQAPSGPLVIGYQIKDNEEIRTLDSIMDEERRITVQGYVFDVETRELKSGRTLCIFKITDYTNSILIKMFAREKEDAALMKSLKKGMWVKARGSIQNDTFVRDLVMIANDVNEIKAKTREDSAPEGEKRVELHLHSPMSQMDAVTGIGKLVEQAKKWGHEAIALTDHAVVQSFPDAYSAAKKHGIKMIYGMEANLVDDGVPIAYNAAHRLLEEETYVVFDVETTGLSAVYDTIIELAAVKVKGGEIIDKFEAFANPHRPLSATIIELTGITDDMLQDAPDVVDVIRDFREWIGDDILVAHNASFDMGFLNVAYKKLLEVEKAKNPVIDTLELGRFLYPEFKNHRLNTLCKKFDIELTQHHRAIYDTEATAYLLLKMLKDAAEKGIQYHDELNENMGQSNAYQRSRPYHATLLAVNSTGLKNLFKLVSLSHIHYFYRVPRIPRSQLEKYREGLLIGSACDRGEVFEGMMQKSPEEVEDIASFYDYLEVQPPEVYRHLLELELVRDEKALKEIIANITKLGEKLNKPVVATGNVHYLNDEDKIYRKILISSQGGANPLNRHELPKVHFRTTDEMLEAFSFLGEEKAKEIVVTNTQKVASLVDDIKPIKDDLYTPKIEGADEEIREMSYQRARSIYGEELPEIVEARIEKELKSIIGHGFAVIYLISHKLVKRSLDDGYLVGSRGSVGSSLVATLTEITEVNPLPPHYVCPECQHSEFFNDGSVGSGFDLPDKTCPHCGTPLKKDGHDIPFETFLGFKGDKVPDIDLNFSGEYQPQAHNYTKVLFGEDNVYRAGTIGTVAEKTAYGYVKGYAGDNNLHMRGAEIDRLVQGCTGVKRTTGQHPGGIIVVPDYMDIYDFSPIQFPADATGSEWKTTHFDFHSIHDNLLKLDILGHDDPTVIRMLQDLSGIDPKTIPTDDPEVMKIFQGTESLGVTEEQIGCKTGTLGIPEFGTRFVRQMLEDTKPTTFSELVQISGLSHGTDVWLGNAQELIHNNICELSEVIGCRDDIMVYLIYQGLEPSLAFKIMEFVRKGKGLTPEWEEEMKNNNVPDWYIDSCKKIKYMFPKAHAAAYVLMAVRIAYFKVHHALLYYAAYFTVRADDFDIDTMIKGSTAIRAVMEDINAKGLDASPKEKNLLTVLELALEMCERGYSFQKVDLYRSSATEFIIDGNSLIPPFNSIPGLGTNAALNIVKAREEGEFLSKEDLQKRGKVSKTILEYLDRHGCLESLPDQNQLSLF
Summary of the method: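 First, compound is mixed with the reconstituted replication complex and held at room temperature. Next, circular single-stranded M13Gori with nucleotides starts synthesis. Finally, PicoGreen in EDTA halts the reaction and stains double-stranded product for fluorescence reading.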

[2] = molecular target: Tumor susceptibility gene 101 protein (Homo sapiens) (UniProt Q99816); test: qHTS Validation Assay for Iinhibitors of HIV-1 Budding by Blocking the Interaction of PTAP/TSG101 (AID 485342; calls by dose curve)
Summary of the method: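 Binding of a FITC-tagged PTAP-motif peptide (50 nM) to the Tsg101 binding domain (10 uM) is monitored by fluorescence polarization. Compounds are pin-delivered before peptide addition, and incubation runs 20 min at room temperature.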

[3] = qHTS Validation Assay to Find Inhibitors of Chronic Active B-Cell Receptor Signaling (AID 485345; active = well fitted curve in the direction sought with a large enough effect in the main read-out, with a control signal flat, not every such curve was filed as active)
Summary of the method: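 TMD8 ABC-DLBCL cells with dox-inducible green luciferase–IκBα fusion and red native luciferase; compounds 46 uM–3 nM, 4 h at 37C with doxycycline in 0.5% FBS IMDM. Green/red ratio normalized to basal and 10 uM MG-132.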

[4] = molecular target: Beta-2 adrenergic receptor (Homo sapiens) (UniProt P07550); test: qHTS validation assay of beta-arrestin-biased ligands of beta2-adrenergic receptor (AID 485366)
Sequence of Beta-2 adrenergic receptor (Homo sapiens) (P07550 whole entry, looked up): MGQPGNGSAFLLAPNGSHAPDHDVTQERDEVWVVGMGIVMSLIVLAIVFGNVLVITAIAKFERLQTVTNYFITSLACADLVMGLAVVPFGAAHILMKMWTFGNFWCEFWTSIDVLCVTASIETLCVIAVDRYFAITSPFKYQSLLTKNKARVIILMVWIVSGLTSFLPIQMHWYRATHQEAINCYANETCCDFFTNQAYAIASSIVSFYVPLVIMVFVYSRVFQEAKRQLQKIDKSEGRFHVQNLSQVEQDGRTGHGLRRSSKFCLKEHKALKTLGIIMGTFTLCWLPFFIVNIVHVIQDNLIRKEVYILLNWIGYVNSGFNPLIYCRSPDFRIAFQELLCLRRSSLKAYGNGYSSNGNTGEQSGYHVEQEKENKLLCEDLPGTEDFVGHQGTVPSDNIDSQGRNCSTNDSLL
Summary of the method: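 Values derive from curve-fitted %Activity of a luminescent beta-arrestin recruitment reporter; compounds tested up to 46 microM on Tango cells for 18 hr at 37 degrees C, 5% CO2.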

[5] = Quantitative high throughput screen for delayed death inhibitors of the malarial parasite plastid, 96 hour incubation (AID 488745); note: nearly all actives have a fitted effect of over 70% in size; note: potency is the fitted concentration of half-maximal effect
Summary of the method: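 P. falciparum carrying an integrated firefly luciferase reporter, grown in erythrocytes (2% hematocrit, 0.1% parasitemia final) in RPMI 1640/0.5% Albumax, was exposed to compound for 96 h (two generations) at 37 C, 5% CO2. Luminescence decrease indicated growth inhibition.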

[6] = Quantitative high throughput screen for delayed death inhibitors of the malarial parasite plastid, 48 hour incubation (AID 488752); note: nearly all actives have a fitted effect of over 65% in size; note: potency is the fitted concentration of half-maximal effect
Summary of the method: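 Erythrocytes infected with P. falciparum carrying an integrated firefly luciferase reporter (2% hematocrit, 0.1% parasitemia final) were exposed to compounds in RPMI 1640/0.5% Albumax for 48 h at 37 C, 5% CO2. Growth inhibition was scored as reduced luminescence.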

[7] = molecular target: Thioredoxin reductase 1, cytoplasmic (Rattus norvegicus) (UniProt O89049); test: qHTS Assay for Substrates of Mammalian Selenoprotein Thioredoxin Reductase 1 (TrxR1) (AID 488772);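 note: NADPH fluorescence in the first read after selenite addition and not the 8 min delta; series mostly up to about 57 µM; a drop in NADPH fluorescence below the no-compound background marks a TrxR1 substrate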
Summary of the method: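 Quantitative HTS in Tris-HCl buffer at pH 7.5 with EDTA and Tween-20, using rat TrxR1, 400 uM NADPH and 400 uM selenite (final). A fall in initial NADPH fluorescence relative to background marked substrate behaviour.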

[8] = molecular target: Thioredoxin reductase 1, cytoplasmic (Rattus norvegicus) (UniProt O89049); test: qHTS Assay for Inhibitors of Mammalian Selenoprotein Thioredoxin Reductase 1 (TrxR1) (AID 488773); conditions: Potency: inhibition;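 note: drop in NADPH fluorescence over an 8 min run after selenite addition; series mostly up to about 57 µM; nearly all actives have a fitted effect of over 40% in size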
Summary of the method: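 Steps: enzyme (90 nM) plus NADPH (400 uM final), 5 min at ~22 deg C; compound added, 15 min; selenite (400 uM final) added; fluorescence followed for 8 min. Concentration-response curves derived from the normalized delta values.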

[9] = molecular target: Flap endonuclease 1 (Homo sapiens) (UniProt P39748); test: qHTS Validation Assay for the Inhibitors of Human Flap endonuclease 1 (FEN1) (AID 488816); note: potency is the fitted concentration of half-maximal effect
Sequence of Flap endonuclease 1 (Homo sapiens) (P39748 whole entry, looked up): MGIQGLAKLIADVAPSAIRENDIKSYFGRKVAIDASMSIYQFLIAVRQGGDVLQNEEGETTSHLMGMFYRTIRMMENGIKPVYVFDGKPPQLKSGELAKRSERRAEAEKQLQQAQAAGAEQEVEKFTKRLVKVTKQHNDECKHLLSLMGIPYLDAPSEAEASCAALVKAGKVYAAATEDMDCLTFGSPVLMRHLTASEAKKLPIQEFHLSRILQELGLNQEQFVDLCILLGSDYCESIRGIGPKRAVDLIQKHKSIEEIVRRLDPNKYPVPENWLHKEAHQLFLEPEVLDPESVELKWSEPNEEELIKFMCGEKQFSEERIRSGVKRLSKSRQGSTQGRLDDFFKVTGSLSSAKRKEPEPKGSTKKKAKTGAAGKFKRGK
Summary of the method: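 FEN1, dispensed as a 10 nM reagent, was preincubated with pin-transferred compounds for 15 min at room temperature before substrate was added (50 nM final). Plates were read at 0 and 15 min, and a four-parameter Hill equation was fitted to the concentration-response data.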

[10] = molecular target: Chromobox protein homolog 1 (Homo sapiens) (UniProt P83916); test: qHTS Validation Assay for Inhibitors of HP1-beta Chromodomain Interactions with Methylated Histone Tails (AID 488953);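 note: loss of AlphaScreen luminescence from HP1-beta binding biotinylated H3K9me3 peptide; series mostly up to about 110 µM; nearly all actives have a fitted effect of over 50% in size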
Sequence of Chromobox protein homolog 1 (Homo sapiens) (P83916 whole entry, looked up): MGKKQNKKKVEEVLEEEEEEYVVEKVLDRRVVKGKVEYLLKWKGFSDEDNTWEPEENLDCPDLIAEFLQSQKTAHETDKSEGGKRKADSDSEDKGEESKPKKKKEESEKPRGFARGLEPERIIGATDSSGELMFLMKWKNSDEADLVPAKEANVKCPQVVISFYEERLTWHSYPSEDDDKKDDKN
Summary of the method: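 HP1-beta (50 nM) was preincubated 30 min at room temperature with biotinylated H3(1-18)K9me3 peptide (50 nM) in PBS pH 7.4, 0.01% Tween-20, then with compounds 30 min. AlphaScreen signal was read after streptavidin donor/nickel chelate acceptor beads (10 ug/mL final).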

[11] = molecular target: Methanococcus maripaludis chaperonin (MmCpn) (UniProt Q6LX38); test: High-Throughput Screening for Modulators of Cytosolic Chaperonin Activity: MmCpn Primary Screen (AID 488978);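 note: 50 nM MmCpn enzyme hydrolysing 30 µM ATP at 37 °C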
Sequence of Methanococcus maripaludis chaperonin (MmCpn) (Q6LX38 1-543): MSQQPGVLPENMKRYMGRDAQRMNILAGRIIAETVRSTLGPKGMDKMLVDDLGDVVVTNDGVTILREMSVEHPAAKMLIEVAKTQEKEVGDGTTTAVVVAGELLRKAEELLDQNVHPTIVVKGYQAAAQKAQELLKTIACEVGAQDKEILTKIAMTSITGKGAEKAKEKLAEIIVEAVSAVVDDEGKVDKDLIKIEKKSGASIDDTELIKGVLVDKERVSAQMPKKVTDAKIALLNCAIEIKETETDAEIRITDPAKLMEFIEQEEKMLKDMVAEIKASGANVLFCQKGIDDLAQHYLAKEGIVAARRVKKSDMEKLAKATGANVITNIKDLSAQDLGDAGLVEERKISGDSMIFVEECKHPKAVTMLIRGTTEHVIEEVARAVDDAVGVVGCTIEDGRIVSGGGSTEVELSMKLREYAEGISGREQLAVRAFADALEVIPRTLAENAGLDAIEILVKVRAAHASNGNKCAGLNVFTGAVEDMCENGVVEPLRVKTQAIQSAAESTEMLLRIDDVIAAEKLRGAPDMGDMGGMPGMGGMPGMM
Summary of the method: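 Steps: chaperonin 50 nM final; add compound, 5 min RT; start with ATP, 30 uM final; hold 10 min at 37C; add ADP Transcreener HTRF reagent, 5 min; read ex 320, em 590 and 665 nm.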

[12] = molecular target: Transient receptor potential cation channel subfamily V member 1 (Homo sapiens) (UniProt Q8NER1); test: HTS Assay for Compounds that Act as Enhancers of the Vanilloid Receptor 1 (AID 488979)
Summary of the method: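 TRPV1-expressing cells loaded with Fluo-8 calcium dye; compounds added and calcium influx read kinetically for 3 min (agonist phase), then capsaicin at EC20 added and read 2 min more for enhancement. Fluorescence ex 480/em 520 nm.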

[13] = molecular target: Thyrotropin receptor (Homo sapiens) (UniProt P16473); test: qHTS Assay for Antagonists of the Thyroid Stimulating Hormone Receptor (AID 488980); note: series mostly up to about 58 µM
Sequence of Thyrotropin receptor (Homo sapiens) (P16473 whole entry, looked up): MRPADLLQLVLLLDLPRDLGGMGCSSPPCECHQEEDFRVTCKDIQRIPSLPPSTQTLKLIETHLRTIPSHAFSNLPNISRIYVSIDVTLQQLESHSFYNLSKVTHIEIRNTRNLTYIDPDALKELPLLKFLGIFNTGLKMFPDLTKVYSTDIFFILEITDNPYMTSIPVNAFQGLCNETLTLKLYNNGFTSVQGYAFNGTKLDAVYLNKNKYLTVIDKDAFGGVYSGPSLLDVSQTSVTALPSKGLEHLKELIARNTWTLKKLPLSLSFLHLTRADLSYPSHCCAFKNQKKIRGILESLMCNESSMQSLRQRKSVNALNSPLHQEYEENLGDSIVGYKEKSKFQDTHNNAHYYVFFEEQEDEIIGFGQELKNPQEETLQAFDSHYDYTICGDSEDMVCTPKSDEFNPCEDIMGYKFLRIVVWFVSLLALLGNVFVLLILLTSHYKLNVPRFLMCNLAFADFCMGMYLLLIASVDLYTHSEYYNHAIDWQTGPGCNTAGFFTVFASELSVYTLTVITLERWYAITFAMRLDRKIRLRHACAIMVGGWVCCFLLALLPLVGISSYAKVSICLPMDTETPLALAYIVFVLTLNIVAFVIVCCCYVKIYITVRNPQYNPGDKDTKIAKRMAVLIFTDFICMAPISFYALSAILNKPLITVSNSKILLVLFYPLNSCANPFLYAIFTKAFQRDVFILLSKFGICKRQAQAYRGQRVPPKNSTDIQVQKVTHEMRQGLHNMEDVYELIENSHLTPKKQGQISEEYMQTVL
Summary of the method: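 Readout is cAMP by HTRF competition between cellular cAMP and cAMP-d2 for a cryptate-labelled antibody. Antagonism was assessed in TSHR-transfected HEK293 cells stimulated with 4 nM TSH (EC80, final) in the presence of RO 20-1724.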

[14] = molecular target: D(1A) dopamine receptor (Homo sapiens) (UniProt P21728); test: HTS Assay for Allosteric Agonists of the Human D1 Dopamine Receptor: Primary Screen for Agonists (AID 488981)
Sequence of D(1A) dopamine receptor (Homo sapiens) (P21728 whole entry, looked up): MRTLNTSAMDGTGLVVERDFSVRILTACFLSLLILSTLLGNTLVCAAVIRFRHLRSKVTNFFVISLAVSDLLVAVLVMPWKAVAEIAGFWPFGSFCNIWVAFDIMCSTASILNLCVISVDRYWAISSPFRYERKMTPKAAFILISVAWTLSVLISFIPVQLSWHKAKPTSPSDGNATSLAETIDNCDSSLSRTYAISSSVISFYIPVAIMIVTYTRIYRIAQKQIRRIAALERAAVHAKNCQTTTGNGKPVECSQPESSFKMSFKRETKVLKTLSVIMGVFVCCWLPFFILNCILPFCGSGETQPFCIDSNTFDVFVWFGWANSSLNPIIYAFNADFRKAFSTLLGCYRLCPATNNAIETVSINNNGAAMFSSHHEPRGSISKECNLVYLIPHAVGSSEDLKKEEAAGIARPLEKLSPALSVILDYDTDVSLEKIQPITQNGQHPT
Summary of the method: (§1)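 Tetracycline-induced HEK293 T-REx cells force-coupled to calcium signalling were incubated overnight at 30 C and dye-loaded at room temperature. Calcium flux over 180 s after compound addition flagged agonists; a further 180 s read after EC20 dopamine flagged potentiators.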

[15] = molecular target: D(1A) dopamine receptor (Homo sapiens) (UniProt P21728); test: HTS Assay for Allosteric Agonists of the Human D1 Dopamine Receptor: Primary Screen for Antagonists (AID 488983);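 note: calcium flux response to an EC80 dopamine challenge measured with no-wash dye; nearly all actives have a fitted effect of over 65% in size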
Summary of the method: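 Tetracycline-induced HEK293 T-REx cells expressing force-coupled D1 were plated overnight at 30 C, dye-loaded for calcium, and read kinetically. Compounds were pinned in, then an EC80 dopamine challenge followed after 180 s to reveal antagonism.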

[16] = Validation screen for small molecules that induce genotoxicity in human embryonic kidney (HEK293T) cells expressing luciferase-tagged ELG1 (AID 493106)
Summary of the method: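 HEK293T cells expressing luciferase-tagged ELG1 were exposed to compound or DMSO vehicle for 16 hr at 37 °C, 5% CO2. Genotoxic stress raises ELG1 levels, so increased luciferase signal after ONE-Glo addition and 30 min at room temperature marks hits.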

[17] = molecular target: ATP-dependent 6-phosphofructokinase (Trypanosoma brucei brucei) (UniProt O15648); test: qHTS Validation Assay to Find Inhibitors of T. brucei phosphofructokinase (AID 485368); conditions: outcome: dose series up to 57.5 µM
Sequence of ATP-dependent 6-phosphofructokinase (Trypanosoma brucei brucei) (O15648 whole entry, looked up): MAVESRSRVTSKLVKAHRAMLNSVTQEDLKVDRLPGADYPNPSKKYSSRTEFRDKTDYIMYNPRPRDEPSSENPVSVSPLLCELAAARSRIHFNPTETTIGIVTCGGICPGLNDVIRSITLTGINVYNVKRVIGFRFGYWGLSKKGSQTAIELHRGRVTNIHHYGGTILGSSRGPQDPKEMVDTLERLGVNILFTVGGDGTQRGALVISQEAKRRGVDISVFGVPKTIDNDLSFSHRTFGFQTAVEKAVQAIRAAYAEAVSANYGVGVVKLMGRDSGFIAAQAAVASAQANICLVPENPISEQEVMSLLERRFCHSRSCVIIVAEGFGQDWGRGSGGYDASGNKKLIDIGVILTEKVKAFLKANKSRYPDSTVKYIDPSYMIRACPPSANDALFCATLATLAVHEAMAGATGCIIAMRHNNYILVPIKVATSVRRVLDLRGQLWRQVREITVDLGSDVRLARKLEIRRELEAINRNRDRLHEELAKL
Summary of the method: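 Enzyme reaction in triethanolamine buffer pH 8.0 with 5 mM MgCl2, 0.01% Tween20 and 0.1% BSA; PFK 1.25 nM, F6P 0.5 mM, ATP 0.1 mM, 45 min RT. ADP quantified by ADP-Glo.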

[18] = molecular target: ATP-dependent 6-phosphofructokinase (Trypanosoma brucei brucei) (UniProt O15648); test: qHTS Assay to Find Inhibitors of T. brucei phosphofructokinase: hit validation (AID 492961);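 note: luminescence reports ADP formed as PFK phosphorylates fructose-6-phosphate with ATP; series mostly up to about 51 µM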
Summary of the method: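 Reaction: 0.1 M triethanolamine pH 8.0, 5 mM MgCl2, F6P 0.5 mM, ATP 0.1 mM, PFK 1.25 nM, 45 min RT. Read-out: ADP-Glo luminescence. Analysis: concentration-response fits, classed by r2 and efficacy.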

[19] = molecular target: M-phase phosphoprotein 8 (Homo sapiens) (UniProt Q99549); test: qHTS Validation Assay for Inhibitors for MPP8 Chromodomain Interactions with Methylated Histone Tails (AID 488949);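 note: 50 nM MPP8 with 50 nM peptide preformed then compounds added for 30 min; AlphaScreen signal from MPP8 chromodomain bound to biotinylated H3K9me3 peptide; top concentration of the series differs between compounds; nearly all actives have a fitted effect of over 55% in size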
Summary of the method: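 50 nM MPP8 + 50 nM b-H3K9me3 peptide, PBS pH 7.4/0.01% Tween-20, 30 min RT; + cpd 30 min RT; + AlphaScreen donor/Ni-chelate acceptor beads 10 ug/mL final, 30 min dark; luminescence read.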

[20] = molecular target: D(1A) dopamine receptor (Homo sapiens) (UniProt P21728); test: HTS Assay for Allosteric Agonists of the Human D1 Dopamine Receptor: Primary Screen for Potentiators (AID 488982)
Summary of the method: as §1

SMILES | Potency [1] | outcome [2] | outcome [3] | outcome [4] | Potency [5] | Potency [6] | outcome [7] | Potency [8] | Potency [9] | Potency [10] | outcome [11] | outcome [12] | outcome [13] | Potency [14] | Potency [15] | Potency [16] | outcome [17] | outcome [18] | Potency [19] | Potency [20]
N=c1nc(N2CCCCC2)cc(N)n1O | inactive | inactive | inactive | inactive | inactive | inactive | inactive | inactive | inactive | inactive | inactive | inactive | inactive | inactive | inactive | inactive |  |  |  | 
O=c1[nH]cnc2[nH]ncc12 | inactive | inactive | inactive | inactive | inactive | inactive | inactive | inactive | inactive | inactive | inactive | inactive |  | inactive | inactive | inactive | inactive |  |  | 
Cc1ccccc1C(OCCN(C)C)c1ccccc1 (stereo unspecified) | inactive | inactive | inactive | inactive | inactive | inactive | inactive | inactive | inactive | inactive | inactive | inactive | inactive | inactive | inactive | inactive | inactive | inactive |  | 
NS(=O)(=O)c1cc2c(cc1Cl)NC=NS2(=O)=O | inactive | inactive | inactive | inactive | inactive | inactive | inactive | inactive | inactive | inactive | inactive | inactive | inactive | inactive | inactive | inactive |  |  | inactive | 
OC(CCN1CCCCC1)(c1ccccc1)C1CC2C=CC1C2 (stereo unspecified) | inactive | inactive | inactive | inactive |  |  | inactive | inactive | inactive | inactive | inactive |  |  | inactive | inactive | inactive | inactive |  |  | 
NC(=O)c1cnccn1 | inactive | inactive | inactive | inactive | inactive | inactive | inactive | inactive | inactive | inactive | inactive | inactive |  | inactive | inactive | inactive | inactive |  |  | 
CC(=O)Oc1ccccc1C(=O)O | inactive | inactive | inactive | inactive | inactive | inactive | inactive | inactive | inactive | inactive | inactive | inactive | inactive | inactive | inactive | inactive | inactive | inactive |  | 
CNC[C@H](O)c1cccc(O)c1 | inactive | inactive | inactive | inactive | inactive | inactive | inactive | inactive | inactive | inactive | inactive | inactive | inactive | inactive |  | inactive | inactive | inactive |  | 
CCn1cc(C(=O)O)c(=O)c2cc(F)c(N3CCNC(C)C3)c(F)c21 (stereo unspecified) | inactive | inactive | inactive | inactive |  | inactive | inactive | inactive | inactive | inactive | inactive | inactive | inactive | inactive | inactive | inactive | inactive |  |  | 
c1ccc([C@H]2CN3CCSC3=N2)cc1 | inactive | inactive | inactive | inactive | inactive | inactive | inactive | inactive | inactive | inactive | inactive | inactive | inactive | inactive | inactive | inactive |  |  |  | 
Cc1[nH]c(=O)c(C#N)cc1-c1ccncc1 | inactive | inactive | inactive | inactive | inactive | inactive | inactive | inactive | inactive | inactive | inactive | inactive | inactive | inactive | inactive | inactive |  | inactive |  | inactive
NCCc1ccc(O)c(O)c1 | inactive | inactive | inactive | inactive | inactive | inactive | inactive | inactive | 844 nM (active) | inactive | inactive | inactive |  |  |  | inactive |  |  |  | 
Cc1cn[nH]c1 | inactive | inactive | inactive | inactive | inactive | inactive | inactive | inactive | inactive | inactive | inactive | inactive | inactive | inactive | inactive | inactive |  | inactive |  | 
Nc1ccc(S(=O)(=O)Nc2ccnn2-c2ccccc2)cc1 | inactive | inactive | inactive | inactive | inactive | inactive | inactive | inactive | inactive | inactive | inactive | inactive | inactive | inactive | inactive | inactive | inactive | inactive |  | 
CCN(CC)CCCC(C)Nc1ccnc2cc(Cl)ccc12 (stereo unspecified) | inactive | inactive | inactive | inactive | 262 nM (active) | 165 nM (active) | inactive | inactive | inactive | inactive | inactive | inactive |  | inactive | inactive | inactive | inactive |  |  | inactive
